From PubChem BioAssay (Tox21)
A number with no mark means an inactive call. Records with an inconclusive call do not appear. Entries that show only a call come without a potency. Calls of active or inactive are those of the source. Unless noted, calls follow the shape of the full dose curve.

Legend:
[1] = Nuclear factor erythroid 2-related factor 2/antioxidant responsive element (Nrf2/ARE) small molecule agonists: qHTS cell viability counter screen in human keratinocytes (AID 1919968; active = well fitted cell-killing curve with a large enough effect in the repeat runs; also: nearly all actives have a fitted effect of over 55% in size; also: potency is read from the fitted curve at half-maximal effect)
In short: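 CellTiter-Fluor fluorescence, read 1 h after reagent, gave viability in the same wells as the ARE-luciferase assay. KeratinoSens cells (1,500/well) had 23 h compound exposure at 37 C/5% CO2 following 5 h plating.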

[2] = Nuclear factor erythroid 2-related factor 2/antioxidant responsive element (Nrf2/ARE) small molecule agonists: luciferase reporter gene qHTS assay in human keratinocytes (AID 1919969); also: nearly all actives have a fitted effect of over 35% in size; also: potency is read from the fitted curve at half-maximal effect
[3] = target: Gonadotropin-releasing hormone receptor (Homo sapiens) (UniProt P30968); assay: Human gonadotropin-releasing hormone receptor (GnRHR) small molecule agonists, calcium flux assay in GnRHR-HEK293 cells (AID 1920063); also: nearly all actives have a fitted effect of over 35% in size
Sequence of Gonadotropin-releasing hormone receptor (Homo sapiens) (P30968 whole entry, looked up): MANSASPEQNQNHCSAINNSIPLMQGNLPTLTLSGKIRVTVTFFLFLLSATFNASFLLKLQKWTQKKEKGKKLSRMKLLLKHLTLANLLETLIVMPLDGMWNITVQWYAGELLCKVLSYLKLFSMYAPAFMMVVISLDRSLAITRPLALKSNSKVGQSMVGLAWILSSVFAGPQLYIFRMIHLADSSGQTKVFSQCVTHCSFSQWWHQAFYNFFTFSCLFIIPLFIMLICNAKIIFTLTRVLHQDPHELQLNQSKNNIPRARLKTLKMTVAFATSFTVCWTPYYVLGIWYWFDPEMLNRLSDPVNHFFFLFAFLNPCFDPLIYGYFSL
In short: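 Agonist mode: compounds at 15 concentrations, in triplicate, went onto calcium dye-loaded GnRHR-HEK293 cells. Intracellular calcium was then followed as 480/540 nm fluorescence at 1 s intervals over 3 min.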

[4] = p53 small molecule agonists, cell-based qHTS assay with human liver microsomes (AID 1963577)
In short: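 p53RE-bla cells, 4,000/well, compound added after 5 h, with human liver microsomes 0.5 mg/mL and NADPH 0.5 mg/mL final; 16 h at 37 C, then LiveBLAzer 2 h RT, fluorescence.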

[5] = p53 small molecule agonists, cell-based qHTS assay with rat liver microsomes (AID 1963578)
In short: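 p53RE-bla cells, 4,000/well, pre-incubated 5 h, then given compounds plus rat liver microsomes (0.5 mg/mL final) and NADPH (0.5 mg/mL final). Incubation 16 h at 37 C; beta-lactamase reporter read by LiveBLAzer fluorescence after 2 h at room temperature.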

[6] = p53 small molecule agonists, cell-based qHTS assay with rat liver microsomes: qHTS cell viability counter screen (AID 1963580); also: nearly all actives have a fitted effect of over 45% in size
In short: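 Rat liver microsome (0.5 mg/mL final) and NADPH (0.5 mg/mL final) co-incubation with compounds for 16 h at 37 C on HCT-116 p53RE-bla cells; cytotoxicity taken from intracellular ATP luminescence.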

[7] = p53 small molecule agonists, cell-based qHTS assay: qHTS cell viability counter screen (AID 1963581); also: nearly all actives have a fitted effect of over 45% in size
In short: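 Counter screen read by CellTiter-Glo luminescence (ATP content, 30 min at room temperature), run in the same wells as the beta-lactamase reporter read. HCT-116 p53RE-bla cells saw compounds for 16 h at 37 C.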

[8] = p53 small molecule agonists, cell-based qHTS assay (AID 1963582; active = well fitted activation curve with a large enough effect in the signal ratio in the repeat runs, not every such curve was filed as active; the % refers to the signal ratio)
In short: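 Read-out is beta-lactamase FRET fluorescence after 2 h at room temperature with LiveBLAzer B/G substrate. p53 response element-bla cells were treated 16 h at 37 C with compounds in DMSO, added 5 h after seeding.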

[9] = target: 5-hydroxytryptamine receptor 2A (Homo sapiens) (UniProt P28223); assay: 5-hydroxytryptamine receptor 2A (HTR2A) small molecule agonists, cell-based qHTS assay (AID 1963587); also: nearly all actives have a fitted effect of over 30% in size
Sequence of 5-hydroxytryptamine receptor 2A (Homo sapiens) (P28223 whole entry, looked up): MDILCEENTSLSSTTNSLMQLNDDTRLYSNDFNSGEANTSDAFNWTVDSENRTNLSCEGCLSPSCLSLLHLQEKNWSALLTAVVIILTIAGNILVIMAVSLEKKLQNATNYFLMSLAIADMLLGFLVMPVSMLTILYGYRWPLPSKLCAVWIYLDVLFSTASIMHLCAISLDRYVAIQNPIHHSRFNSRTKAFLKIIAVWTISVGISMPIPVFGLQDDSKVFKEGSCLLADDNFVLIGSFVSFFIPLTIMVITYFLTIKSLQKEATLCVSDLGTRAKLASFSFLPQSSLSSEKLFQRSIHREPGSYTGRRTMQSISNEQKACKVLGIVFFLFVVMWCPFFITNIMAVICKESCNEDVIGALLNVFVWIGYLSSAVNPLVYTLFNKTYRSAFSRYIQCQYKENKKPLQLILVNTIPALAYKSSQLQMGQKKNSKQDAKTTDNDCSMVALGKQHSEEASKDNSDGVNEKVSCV
In short: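 Kinetic calcium-flux fluorescence (2 min, 1 sec intervals) after compound addition in agonist mode. HTR2A-CHO cells were cultured 18 h, then dye-loaded 1 h at 37 C.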

[10] = target: Muscarinic acetylcholine receptor M1 (Homo sapiens) (UniProt P11229); assay: Cholinergic receptor muscarinic 1 (CHRM1) small molecule antagonists, cell-based qHTS assay (AID 1963588); also: nearly all actives have a fitted effect of over 40% in size
Sequence of Muscarinic acetylcholine receptor M1 (Homo sapiens) (P11229 whole entry, looked up): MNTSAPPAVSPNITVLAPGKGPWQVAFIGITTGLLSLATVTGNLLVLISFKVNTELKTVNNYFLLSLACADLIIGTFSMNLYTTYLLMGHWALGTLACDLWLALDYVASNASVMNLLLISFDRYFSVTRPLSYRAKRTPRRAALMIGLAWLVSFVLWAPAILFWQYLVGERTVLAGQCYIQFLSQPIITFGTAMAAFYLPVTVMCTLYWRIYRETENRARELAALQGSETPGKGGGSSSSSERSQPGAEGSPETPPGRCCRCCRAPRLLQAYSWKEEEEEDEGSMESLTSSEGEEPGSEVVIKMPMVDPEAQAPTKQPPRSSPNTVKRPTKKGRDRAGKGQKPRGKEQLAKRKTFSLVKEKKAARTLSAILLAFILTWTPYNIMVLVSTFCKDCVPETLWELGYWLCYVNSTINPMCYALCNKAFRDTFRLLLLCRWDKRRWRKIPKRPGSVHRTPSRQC
In short: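 Compounds were tested at 15 concentrations in three independent runs. Dye-loaded CHRM1-CHO cells were exposed 5 min at room temperature before stimulation by acetylcholine added at 50nM. Intracellular calcium was read kinetically on FDSS for 3 min.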

[11] = target: Muscarinic acetylcholine receptor M1 (Homo sapiens) (UniProt P11229); assay: Cholinergic receptor muscarinic 1 (CHRM1) small molecule agonists, cell-based qHTS assay (AID 1963589); also: nearly all actives have a fitted effect of over 35% in size
In short: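 Agonist-mode calcium-flux screen: compounds at 15 concentrations, three independent runs, were pin-transferred onto dye-loaded human CHRM1-CHO cells. Fluorescence was then recorded kinetically every second over minutes.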

[12] = cAMP Responsive Elements (CRE) small molecule agonists, cell-based qHTS assay (AID 1963590)
In short: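 Agonist mode: compound added to CRE-bla HEK 293T cells (2,000/well, 18 h after plating) for 3 h at 37 C/5% CO2. Reporter activity detected via FRET beta-lactamase substrate, 2 h room-temperature loading.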

[13] = cAMP Responsive Elements (CRE) small molecule antagonists, cell-based qHTS assay (AID 1963591; active = well fitted inhibition curve with a large enough effect in the signal ratio in the repeat runs, not every such curve was filed as active; the % refers to the signal ratio)
In short: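 Antagonist mode: compounds are added alongside the adenylyl cyclase activator NKH477 (0.25 uM final) to CRE-bla HEK293T cells for 3 h. LiveBLAzer FRET substrate, 2 h at room temperature, reports bla expression.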

[14] = target: Beta-2 adrenergic receptor (Homo sapiens) (UniProt P07550); assay: Adrenergic beta2 receptor (ADRB2) small molecule antagonists, cell-based qHTS assay (AID 1963592); also: nearly all actives have a fitted effect of over 50% in size; also: potency is read from the fitted curve at half-maximal effect
Sequence of Beta-2 adrenergic receptor (Homo sapiens) (P07550 whole entry, looked up): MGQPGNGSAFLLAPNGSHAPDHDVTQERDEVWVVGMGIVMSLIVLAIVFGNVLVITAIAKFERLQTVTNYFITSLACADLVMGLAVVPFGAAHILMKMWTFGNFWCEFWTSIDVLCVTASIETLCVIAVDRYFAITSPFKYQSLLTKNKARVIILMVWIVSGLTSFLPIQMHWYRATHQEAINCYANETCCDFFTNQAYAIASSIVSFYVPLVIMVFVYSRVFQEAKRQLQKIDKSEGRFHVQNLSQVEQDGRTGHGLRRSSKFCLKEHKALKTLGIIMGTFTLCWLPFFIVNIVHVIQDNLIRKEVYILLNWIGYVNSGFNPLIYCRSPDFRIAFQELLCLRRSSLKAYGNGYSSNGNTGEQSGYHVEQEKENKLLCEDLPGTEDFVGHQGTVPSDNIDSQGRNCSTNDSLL
In short: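 Assay format: CHO-ADRB2 cells, 18-20hr seeding at 37C/5% CO2, then compound plus 1nM isoproterenol agonist mix for 0.5hr RT. Homogeneous time-resolved fluorescence cAMP detection after 1hr, expressed as 665/615 nm ratio.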

[15] = target: D(2) dopamine receptor (Homo sapiens) (UniProt P14416); assay: Dopamine D2 receptor (DRD2) small molecule antagonists, cell-based qHTS assay (AID 1963595; active = well fitted inhibition curve with a large enough effect in the signal ratio in the repeat runs, with a control signal flat; the % refers to the signal ratio; also: potency is read from the fitted curve at half-maximal effect)
Sequence of D(2) dopamine receptor (Homo sapiens) (P14416 whole entry, looked up): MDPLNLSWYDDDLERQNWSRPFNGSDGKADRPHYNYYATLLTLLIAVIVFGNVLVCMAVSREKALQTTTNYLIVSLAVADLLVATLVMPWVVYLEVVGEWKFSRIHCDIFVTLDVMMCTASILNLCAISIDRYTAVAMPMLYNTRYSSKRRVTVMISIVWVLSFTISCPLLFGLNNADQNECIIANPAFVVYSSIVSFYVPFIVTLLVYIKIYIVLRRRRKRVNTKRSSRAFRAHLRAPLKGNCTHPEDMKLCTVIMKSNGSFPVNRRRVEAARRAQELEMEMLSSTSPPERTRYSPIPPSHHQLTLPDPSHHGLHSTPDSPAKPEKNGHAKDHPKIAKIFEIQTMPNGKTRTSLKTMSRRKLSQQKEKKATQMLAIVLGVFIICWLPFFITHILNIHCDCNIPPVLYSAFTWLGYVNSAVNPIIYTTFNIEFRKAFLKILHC
In short: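 HEK293 cells stably expressing DRD2, preincubated with 0.1 mM Ro20-1724 and compounds 10 min, were stimulated with 200 nM NKH477 plus 12 nM quinpirole for 30 min at room temperature; cAMP measured by HTRF (665/620 nm).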

[16] = G protein-coupled receptor (GPCR) small molecule agonists, calcium flux assay: HEK293 wild type cell line counter screen (AID 1920065)
In short: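 Calcium flux counter screen: compound added in agonist mode at 15 concentrations in triplicate to dye-loaded parental HEK293 cells. Fluorescence (480/540) read kinetically for 3 min; ATP served as positive control.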

[17] = p53 small molecule agonists, cell-based qHTS assay with human liver microsomes: qHTS cell viability counter screen (AID 1963579); also: nearly all actives have a fitted effect of over 45% in size
In short: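 p53RE-bla cells, 4,000/well, dosed 5 hours after plating, with human liver microsomes (0.5 mg/mL final) plus NADPH (0.5 mg/mL final), 16 hours at 37 C. Viability read as CellTiter-Glo luminescence after 30 min at room temperature.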

[18] = target: 5-hydroxytryptamine receptor 2A (Homo sapiens) (UniProt P28223); assay: 5-hydroxytryptamine receptor 2A (HTR2A) small molecule antagonists, cell-based qHTS assay (AID 1963586); also: nearly all actives have a fitted effect of over 45% in size; also: potency is read from the fitted curve at half-maximal effect
In short: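 CHO cells stably expressing human HTR2A were plated for 18 h at 37 C, then loaded with calcium dye for 1 h. Compounds were preincubated 5 min at room temperature before DOI (4 nM solution) was added. Kinetic fluorescence was read for 3 min.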

[19] = target: D(2) dopamine receptor (Homo sapiens) (UniProt P14416); assay: Dopamine D2 receptor (DRD2) small molecule agonists, cell-based qHTS assay (AID 1963594); also: nearly all actives have a fitted effect of over 35% in size
In short: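 cAMP accumulation in DRD2-HEK293 cells measured by HTRF after 1 h detection; compounds added 10 min before NKH477 (200nM […]) forskolin-analogue stimulation, 30 min at room temperature, with Ro20-1724 present at 0.1 mM final.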

[20] = target: Beta-2 adrenergic receptor (Homo sapiens) (UniProt P07550); assay: Adrenergic beta2 receptor (ADRB2) small molecule agonists, cell-based qHTS assay (AID 1963593);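 also: CHO cells stably overexpressing human ADRB2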
In short: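 CHO cells stably over-expressing ADRB2 were plated overnight at 37C, then dosed with compounds plus a stimulation mix containing 100uM IBMX and 25uM Ro-20-1724 for 0.5hr at room temperature. cAMP was measured by HTRF competition, 1hr.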

Compound | Potency [1] | Potency [2] | Potency [3] | Potency [4] | Potency [5] | Potency [6] | Potency [7] | Potency [8] | Potency [9] | Potency [10] | Potency [11] | Potency [12] | Potency [13] | Potency [14] | Potency [15] | outcome [16] | Potency [17] | Potency [18] | Potency [19] | Potency [20]
CCC(C=O)CC | inactive | inactive | inactive | inactive | inactive | inactive | inactive | inactive | inactive | inactive | inactive | inactive | inactive | inactive | inactive |  |  |  |  | 
CCCC(=O)C(CC)Sc1ccoc1C (centres undefined) | inactive | inactive |  | inactive | inactive | inactive | inactive | inactive | inactive | inactive | inactive | inactive | inactive | inactive | inactive | inactive | inactive | inactive | inactive | 
CCCCCCCCC=O | inactive | inactive |  | inactive | inactive | inactive | inactive | inactive | inactive | inactive | inactive | inactive |  | inactive | inactive | inactive | inactive | inactive | inactive | 
CC1(C)C(=O)C(C)(C)C1=O | inactive | inactive | inactive | inactive | inactive | inactive | inactive | inactive | inactive | inactive |  | inactive | inactive | inactive | inactive |  | inactive | inactive | inactive | 
O=C(O)c1c(Cl)cccc1Cl | inactive | inactive | inactive |  | inactive | inactive | inactive | inactive | inactive | inactive | inactive | inactive | inactive | inactive |  | inactive | inactive |  | inactive | 
CC(C)(O)c1ccc(CNC(=O)c2cccnc2Oc2ccc3nonc3c2)cc1 | inactive | inactive | inactive | inactive | inactive | inactive | inactive |  | inactive | inactive |  |  |  | inactive | inactive |  | inactive | inactive |  | 
COc1ccc2sc(C(=O)Nc3nnn[nH]3)c(OC(C)C)c2c1 | 27.2 µM (active) | 24.2 µM (active) |  | inactive | inactive | inactive | inactive | inactive | inactive | inactive | inactive |  |  |  | inactive | inactive | inactive | inactive |  | 
O=C(O)c1ccc2cc(O)ccc2c1 | inactive | inactive | inactive | inactive |  | inactive | inactive | inactive | inactive | inactive | inactive |  |  | inactive | inactive | inactive |  |  | inactive | inactive
CCOC(=O)c1ccccc1 | inactive | inactive | inactive |  | inactive | inactive |  | inactive | inactive | inactive | inactive | inactive | inactive | inactive | inactive | inactive | inactive | inactive | inactive | 
CCc1cccc(CC)c1N(COC)C(=O)CS(=O)(=O)O | inactive | inactive |  | inactive | inactive | inactive | inactive | inactive | inactive | inactive | inactive | inactive | inactive | inactive | inactive | inactive | inactive | inactive | inactive | 
CC(C)(O)c1ccccc1 | inactive | inactive | inactive | inactive |  | inactive |  | inactive | inactive | inactive |  | inactive |  | inactive | inactive | inactive | inactive | inactive | inactive | 
CC(=O)c1ccc(Cl)c(Cl)c1Cl | inactive | inactive |  | inactive | inactive | inactive | inactive | inactive | inactive | inactive | inactive | inactive | inactive | inactive | inactive | inactive | inactive | inactive | inactive | 
CN(C)CCC=C1c2ccccc2C=Cc2ccccc21 | inactive | inactive | inactive |  | inactive | inactive |  |  | inactive | inactive | inactive | inactive | inactive |  | 33.5 µM (active) |  | inactive | 0.818 µM (active) | inactive | 
COc1ccccc1OCC(O)CN1CCN(CC(=O)Nc2c(C)cccc2C)CC1 (centres undefined) | inactive | inactive |  | inactive | inactive | inactive | inactive | inactive | inactive | inactive | inactive | inactive |  | 11.9 µM (active) | inactive | inactive | inactive | inactive | inactive | 
